In PubChem BioAssay AID1117319 (Southern Research Institute, 2015):
“And” between values parts separate entries of the source, which are not always exact repeats. Equal values may be shown once. Among all 260,000 compounds or so, about 1,500 (0.58%) were called active. About 5% were inconclusive and are not listed.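 How the source made its calls: active means inhibition above a set limit at one or more doses, reproduced on every date tested; inconclusive means results disagree between test dates, or hit never tested in dose response; inactive means the rest.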 These entries were drawn from the full list. Measured potencies and affinities stand elsewhere.

biological target: Virion infectivity factor (Human immunodeficiency virus type 1 group M subtype B (isolate BH10)) + Virion infectivity factor (Human immunodeficiency virus type 1 group M subtype B (isolate BRU/LAI)) + Virion infectivity factor (Human immunodeficiency virus type 1 group M subtype B (isolate PCV12)) + Virion infectivity factor (Human immunodeficiency virus type 1 group M subtype B (isolate HXB2)) + DNA dC->dU-editing enzyme APOBEC-3G (Homo sapiens) (UniProt P69720+P69721+P69722+P69723+Q9HC16); experiment: HIV-1 Vif–A3G interaction blockers – biochemical, TR-FRET, GST-Vif 1-94, biotin-A3G peptide, dose response retest, primary screen (AID 1117319); details: TR-FRET GST-Vif / biotin-A3G peptide binding; stronger effect = higher value;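 further: Vif residues 1-94 fused to GST binding biotinylated APOBEC3G peptide 110-148; 0% = full assay without inhibitor and 100% = GST in place of GST-Vif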

inhibition, inactive:
CCn1c(O)c(N=Nc2ccc(Cl)c(C(=O)O)c2)c2ccccc21 16%
O/N=C/c1nc2cc(Cl)ccc2o1 4.03%
CC(=O)N(C1=C(N)C(=O)c2ccccc2C1=O)c1ccccc1 4.9%
CC(=O)N(C1=C(N2CCOCC2)C(=O)c2ccccc2C1=O)c1ccc(C(=O)O)cc1 14.4%
COC(=O)c1[nH]c2c(c1C)C(=O)CC(c1ccc(OC)c(OC)c1)C2 (centres undefined) -9.19%
C=CC[C@@H](CC(=O)N[C@H](CO)Cc1ccccc1)C(=O)N[C@@H](COC(=O)[C@@H](CC=C)CC(=O)OC(C)(C)C)Cc1ccccc1 -0.04%
CC1=C(C(=O)Nc2ccc(C)cc2)C(c2ccc(N(C)C)cc2)NC(=O)N1 (centres undefined) -2.24% and 24.2%
CC1=C(C(=O)Nc2ccccc2)C(c2ccc(N(C)C)cc2)NC(=O)N1 (centres undefined) 8.56%
O=C(NC(C(=O)N/N=C/c1cccc2ccccc12)c1n[nH]c(=O)c2ccccc12)c1ccccc1 (centres undefined) 4.11%
O=[N+]([O-])c1ccc(NN=Cc2ccccc2O)nc1 7.07%
O=C(O)Cc1c(O)ccc2ccccc12 3.01%
O=C(O)Cc1ccccc1C(=O)O 0.17%
O=C(N/N=C1\CCCc2ccccc21)c1cccc([N+](=O)[O-])c1 3.37%
COC(=O)CCN(C(=O)c1ccc(N2CCCCC2)c([N+](=O)[O-])c1)c1ccccn1 -7.46%
COc1ccc(C(=O)NNC(=O)c2ccc(C)cc2)cc1S(=O)(=O)N1CCCC1 -1.1%
CCCCCC(=O)N1C[C@H](n2cc(C3CC3)nn2)[C@@H](O)C[C@@H]1c1ccc(C)cc1 -2.78%
COc1ccccc1C(=O)n1nc(-c2ccc(Cl)cc2)nc1N 20.4%
COc1ccc(C(=O)n2nc(-c3ccccc3)nc2N)cc1OC -0.61% and -0.84%
Cc1occc1C(=O)N(C)CC1CCCN(CCc2ccccc2F)C1 (centres undefined) 7.6%
O=C1C(=Cc2ccco2)CCC1=Cc1ccco1 -4.11%
O=C1/C(=C/c2ccco2)CCC1C1CCCC1 (centres undefined) 25.4%
O/N=C1\CCCC\C1=C/c1ccccc1 5.14%
COc1ccc2c(c1)CC/C(=C/c1ccco1)C2=O 26.2%
O=C1/C(=C\c2ccccc2)CCC/C1=C/c1ccccc1 -1.78%
NC(=N\N=Cc1ccco1)/C(N)=N/N=Cc1ccco1 27.4%
Cc1ccccc1C(=O)NC1CCS(=O)(=O)C1 (centres undefined) -1.4%
CCc1ccc(CN(C)Cc2nc(Cc3ccc(OC)c(OC)c3)no2)nc1 -3.31%
COc1ccc(OC)c(NC(=O)CCN2CCN(c3ccccc3F)CC2)c1 25.7%
Nc1nc(CN2CCCCCC2)nc(Nc2ccc(F)cc2)n1 -3.7%
Cc1ccc(S(=O)(=O)CCC(=O)NCCc2ccccc2)cc1 1.3%
Cc1ccc(CCNC(=O)CCS(=O)(=O)c2ccc(Br)cc2)cc1 28.3%
COc1ccc(S(=O)(=O)CCC(=O)NC2CCCCC2)cc1 23.2%
COc1ccc(S(=O)(=O)CCC(=O)NCCc2ccc(S(N)(=O)=O)cc2)cc1 12.3%
Cc1ccc(S(=O)(=O)CCC(=O)NC2CCCCC2)cc1 3.12%
O=C(CCNS(=O)(=O)c1ccc(Br)cc1)NCCc1ccccc1 -1.9%
CC(NS(=O)(=O)c1ccccc1)C(=O)Nc1ccc2c(c1)OCCO2 (centres undefined) 0.08%
CC(=O)NCCn1c(SCc2ccccc2F)nc2ccccc2c1=O -4.55%
O=C(CSc1nc2sc3c(c2c(=O)[nH]1)CCC3)NCCO -6.15%
O=C(Cc1ccccc1)Nc1ccccc1C(=O)Nc1ccccc1 9.21%
O=C(CC12CC3CC(CC(C3)C1)C2)NCc1ccccc1 0.11%
FC(F)(F)c1ccc2c(c1)NCC1CCCN21 (centres undefined) 32.5%
O=C1Nc2ccccc2N2CCCC12 (centres undefined) -3.06%
COc1ccc(CNC(=O)C(C)N(C)Cc2cccc(F)c2)cc1 (centres undefined) -5.46%
CCNc1ccc(C(=O)NN=C2CCCC2)cc1[N+](=O)[O-] 4.6%
Cc1ccc(C)c(NC(=O)CSc2nc3[nH]ncc3c(=O)[nH]2)c1 8.18%
COc1cc(OC)c(-c2noc(C(=O)OC(C)(C)C)c2C(=O)OC(C)(C)C)c(OC)c1 -1.31%
COc1cccc(N2C(=O)/C(=C\c3cccs3)NC2=S)c1 7.97%
Cc1ccc(N2NC(=O)/C(=C\c3cc4c(cc3[N+](=O)[O-])OCO4)C2=O)cc1C 27.7%
COc1cccc(/C=C2/C(=O)NN(c3ccccc3)C2=O)c1 0.84%
O=C(/C=C/c1ccc([N+](=O)[O-])s1)N1CCN(c2ccccc2)CC1 2.14%
O=C1N/C(=C/c2ccc(Br)s2)C(=O)N1c1ccccc1 -0.93%
COc1ccccc1N1C(=O)S/C(=C\c2ccc(C)s2)C1=O -7.12%
COc1ccccc1NC(=O)C(=O)N/N=C/c1ccc([N+](=O)[O-])s1 -6.16%
O=C1NC(=S)N/C1=C/c1cc2c(cc1[N+](=O)[O-])OCO2 -9.06%
CCOC(=O)C1=C(CC)Nc2ccccc2N=C1NC(=O)c1ccc(S(=O)(=O)N2CCOCC2)cc1 -4.07%
O=c1nc2n(c3ccc([N+](=O)[O-])cc13)CCCCC2 -7.12%
CCOC(=O)N1CCC(NC(=O)c2cc(S(=O)(=O)N3CCc4ccccc43)cn2C)CC1 -4.57%
CCOC(=O)C1=C(C)N(C[C@@H]2CC[C@@H](Cc3ccc(-c4ccccc4)cc3)O2)C(=O)NC1c1ccc(SCc2ccco2)c([N+](=O)[O-])c1 (some centres undefined) 30.7%
Cc1nc2c(s1)sc1ccccc12 -4.72%
C=CC(=O)NC(C)(C)CCN1CCOCC1 0.07%
CCc1cccc(C)c1NC(=O)CO/N=C(\N)CC(=O)NC1CCCCC1 -0.04%
O=C1C=CC(=Nc2ccc3c(c2)C(=O)c2ccccc2-3)O1 -2.81%
O=[N+]([O-])c1ccccc1C=NNc1ccccc1 -8.57%
COc1ccc(CC(NC(C)=O)C(=O)NC2CCN(S(=O)(=O)c3ccccc3)CC2)c(OC)c1 (centres undefined) 3.28%
O=C(COC(=O)C12CC3CC(CC(Br)(C3)C1)C2)N1CCOCC1 4.7%
Cc1cc(=O)oc2cc(OCC(=O)N3CCCc4ccccc43)ccc12 -3.74%
COCCCNc1nc2nonc2nc1N1CCC(C(C)N2CCOCC2)CC1 (centres undefined) -10.9%
O=C(c1cccc(C(=O)N2CCN(c3ncccn3)CC2)c1)N1CCN(c2ncccn2)CC1 17.4%
O=C(c1ccco1)N1CCN(c2ncccn2)CC1 5.99%
CN1CCN(C(=O)c2ccc3nc(-c4ccccc4)c(-c4ccccc4)nc3c2)CC1 5.63%
CCN1CCN(C(=O)c2ccc3nc(-c4ccccc4)c(-c4ccccc4)nc3c2)CC1 -0.29%
O=C(COc1ccccc1)NC(Cc1c[nH]c2ccccc12)C(=O)O (centres undefined) 7.79%
c1ccc(-c2noc(CCC3CCCC3)n2)cc1 -1.6%
Cc1c(C(=O)N2CCCCCC2)oc2ccccc12 30.7%
Cc1cc(C)nc(N/N=C/c2ccc(Cl)cc2)n1 -3.39%
Cc1cc(C)nc(NN=CC2=C(N3CCOCC3)/C(=C/c3ccc(Cl)cc3)CC2)n1 17.2%
CN(C)CCNC(=O)c1ccc(CS(=O)(=O)c2c(Cl)cccc2Cl)o1 3.4%
COC(CNC(=O)c1ccc(CS(=O)(=O)c2c(Cl)cccc2Cl)o1)OC -0.54%
CC(=O)c1cccc(NC(=O)N2CCCC2C(=O)NC2CCCCC2)c1 (centres undefined) -4.16%
CCOc1ccc2nc(NC(=O)CSc3nc4c(c(=O)n(C)c(=O)n4C)n3C(C)C)sc2c1 18.8%
O=C(c1cccc(C(=O)N2CCN(c3ccccc3F)CC2)c1)N1CCN(c2ccccc2F)CC1 -8.59%
CCC(=O)c1ccc(N2CCN(C(=O)c3cccc(F)c3)CC2)c(F)c1 -9.86%
CCOC(=O)C1CCN(CC(O)COCc2ccc(Cl)cc2)CC1 (centres undefined) 8.82%
O=S(=O)(/C=C/c1ccccc1)N1CCN(c2cccc(Cl)c2)CC1 -3.95%
O=C(Nc1nnc(-c2ccco2)s1)C1CCCCC1 22.7%
CS(=O)(=O)c1ccc2nc(NC(=O)c3ccco3)sc2c1 8.25%
COc1ccc(C(=O)Nc2nnc(-c3ccco3)s2)cc1 -3.84%
O=C(Nc1ccc(F)cc1F)c1cc(-c2ccco2)on1 5.56%
O=C(Nc1nnc(-c2ccco2)s1)C1CC1 12.1%
Cc1ccc(C(=O)Nc2nc(-c3ccco3)c(-c3ccco3)s2)o1 23.7%
O=C(NC(=S)Nc1nc2ccc(F)cc2s1)c1ccco1 9.98%
O=C(Nc1nc(-c2cccs2)c(-c2ccccc2)s1)c1ccco1 2.82%
COc1ccc(CNC(=O)N[C@@H](CC(C)C)C(=O)O)cc1OC -2.37%
CCCc1cc(=O)[nH]c(SCC(=O)NCC2COc3ccccc3O2)n1 (centres undefined) -7.96%
